The structures appear in SMILES notation. The whole screen tested about 320,000 compounds, of which about 1,300 (0.41%) were called active. Roughly 3% stayed inconclusive and do not appear here. The rule behind the calls is not given here. A selection follows. Measured potencies and affinities stand elsewhere.

The nature of this assay: growth inhibition of non-replicating M. tuberculosis (AID 488890).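 Note: plate controls were DMSO cells for no effect and high antibiotic wells for full effect.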 Particulars: Mycobacterium tuberculosis non-replicating, at 25 µM, stronger effect = higher value.
The inhibition is the change of the read-out against control, counted positive when it falls. Turning to `CC(NC(=O)c1cc(S(=O)(=O)N2CCOCC2)ccc1N1CCCC1)c1ccc(Cl)c(Cl)c1` (stereo unspecified), the inhibition worked out at 4.97%.
The same measure for `Cc1cccc(Cn2c(N3CCN(C)CC3)nc3c2c(=O)n(C)c(=O)n3C)c1`: -18%.
On to `CCOC(=O)c1c(NC(=O)COC(=O)c2nccnc2N)sc2c1CCC2`, for which the inhibition amounted to 26.4%.
As to `CCOC(=O)c1c(NC(=O)COC(=O)c2ccccn2)sc(C)c1C`, the inhibition is 37%.
Consider `Cc1ccc(CN2C(=O)CSC2c2ccccc2F)cc1` (stereo unspecified), for which the inhibition worked out at 10.3%.
The same measure for `CCCCCCn1c(COc2ccccc2F)nnc1SCC(=O)c1c(N)n(C)c(=O)n(C)c1=O`: -10.3%.
The same measure for `CC1=CS(=O)(=O)CC1Sc1nc(C)n[nH]1` (stereo unspecified): -1.03%; for `Cc1ccc(O)c(C(=O)c2cnc3c(c2)c(=O)n(C)c(=O)n3C)c1`: -3.64%.
Under `O=C(Cn1ccc2cc(S(=O)(=O)N3CCCC3)ccc21)NCc1ccco1` stands 21.9%; under `CN1C(=O)N(C)c2ccc(Br)c3cccc1c23`, 6.26%; under `CN1C(=O)N(C)c2cccc3cccc1c23`, 0.15%.
Regarding `OCC1(Cc2ccccc2)CCN(Cc2cnc(-c3cccc4ccccc34)nc2)CC1`, the inhibition worked out at 4.25%.
The same measure for `CCC(C)NC(=O)Cn1c(=O)sc2ccccc21` (stereo unspecified): 1.3%; for `Cc1ccc2cccc(OCC(=O)Nc3cccc(S(=O)(=O)N4CCCC4)c3)c2n1`: 4.51%; for `O=C(CSc1nc2ccccc2nc1N1CCOCC1)Nc1ccccc1F`: 6.49%.
Take `CCN(CC(=O)Nc1ccc(NC(C)=O)cc1)C(=O)c1cc(CN2C(=O)c3ccccc3C2=O)ccc1OC`: the inhibition was -15%.
For the compound `Cc1c(Cl)cccc1NC(=S)N(C)CCC#N`, the inhibition is -8.13%.
The same measure for `COc1ccc(C(=O)C2CCCN(Cc3cccc(C)n3)C2)c(OC)c1` (stereo unspecified): 19.9%; for `COc1cccc(C(=O)C2CCCN(Cc3ccccn3)C2)c1` (stereo unspecified): 23%.
The same measure for `COc1cccc(C(=O)C2CCCN(Cc3cccc(C)n3)C2)c1` (stereo unspecified): 37.8%; for `COc1ccc(C(=O)C2CCCN(Cc3ccccn3)C2)c(OC)c1` (stereo unspecified): 21.8%.
The same measure for `CCOc1ccccc1N1CCN(C(=O)c2cc[n+]([O-])cc2)CC1`: 15.7%.
In the case of `CC(=O)Nc1ccc(S(=O)(=O)NCCc2csc(C)n2)cc1`, the inhibition is -0.23%.
Turning to `Cc1ccccc1OCCCC(=O)NCc1ccco1`, the inhibition came out at 15.7%.
Turning to `C/C(=N\Nc1nc2ccccc2[nH]1)c1ccccn1`, the inhibition was 78.5%.
For the compound `O=C(Nc1nc2ccccc2[nH]1)c1cc2ccccc2o1`, the inhibition was found to be 34.8%.
For the compound `CCOc1ncccc1C(=O)OCc1ccc([N+](=O)[O-])cc1`, the inhibition is 57.5%.
Under `CCn1c(N2CCN(C(=S)NC)CC2)nc2ccccc21` stands -6.07%.
Under `CC(C1CC1)N(Cc1ccccc1)C(=S)Nc1cccc(C(F)(F)F)c1` (stereo unspecified) stands 66.8%.
With `COc1ccc(C2=Nc3cc(C)ccc3OC2)cc1`, the inhibition is 23.2%.
Consider `Cc1ccc2c(c1)N=C(c1ccc(Cl)cc1)CO2`, for which the inhibition turned out to be 29%.
Under `Clc1ccc(C2=Nc3cc(Cl)ccc3OC2)cc1` stands 15.6%.
For `Cc1ccc2c(c1)N=C(c1ccc(F)cc1)CO2`, the inhibition was 30.4%.
Under `Cc1cc(=O)[nH]c(SCC(=O)N2CCC(Cc3ccccc3)CC2)n1` stands 0.43%; under `CCN(C(=O)c1cc2cc3ccc(C)cc3nc2o1)c1ccc(OC)cc1`, 75.9%; under `CS(=O)(=O)N1CCC(C(=O)N2CCN(c3ccc(F)cc3)CC2)CC1`, -0.02%.
With `O=C(NCC(=O)N1CCc2ccccc2C1)c1ccc(Cl)cc1Cl`, the inhibition was found to be 7.88%.
Under `O=C(c1cc([N+](=O)[O-])ccc1Cl)N1CCc2ccccc21` stands 43%; under `O=C(c1cc([N+](=O)[O-])ccc1N1CCCCC1)N1CCc2ccccc21`, 21%; under `C/C(CC(=O)Nc1ccc(Cl)cc1Cl)=N\NC(=O)c1ccco1`, 62.2%.
On to `Cc1c2ccccc2nc2c(F)c(NC(C)C)c(F)c(F)c12`, for which the inhibition is 25.6%.
Under `Cc1c2ccccc2nc2c(F)c(N(C)C)c(F)c(F)c12` stands 67.8%; under `CCCn1c(NC(=O)c2cccc(S(=O)(=O)N3CCCC3)c2)nc2ccccc21`, 12.3%.
As to `Cc1[nH][nH]c(=O)c1N=Nc1ccccc1Cl`, the inhibition amounted to 2.18%.
For `Cc1[nH]n(S(=O)(=O)c2ccccc2)c(=O)c1N=Nc1cccc(Cl)c1`, the inhibition is 70.6%.
As to `C#CCOCCOCCOCCNc1nc(N2CCN(C(=O)[C@H](CCC(=O)O)n3cc([C@@H](N)[C@H](C)CC)nn3)CC2)nc(N2CCN(C(=O)[C@H](CCCCN)n3cc([C@@H](N)CC(N)=O)nn3)CC2)n1`, the inhibition is -0.95%.
Under `Cc1cccc2c(=O)c(Br)c(C)n(Cc3ccccc3)c12` stands -19.5%; under `CCOC(=O)Cn1c(=O)cc(C)c2cccc(C)c21`, 78.8%.
The same measure for `CC(NC(=S)NC(=O)c1ccccc1)c1ccccc1` (stereo unspecified): 38.7%.
Under `COc1ccc(OC)c(C2Nc3ccccc3NC3=C2C(=O)CC(C)(C)C3)c1` (stereo unspecified) stands 3.61%.
With `Cc1ccc(C)c(NC(=O)CN(C)C(=O)C2=NNC(=O)CC2)c1`, the inhibition was 10.7%.
Under `NS(=O)(=O)c1ccc(NC(=O)COC(=O)c2cc(Cl)ccc2[N+](=O)[O-])cc1` stands 16.2%; under `CC(C)(C)NC(=O)COC(=O)c1cc(Cl)ccc1[N+](=O)[O-]`, 70.2%; under `O=C(C1=C(O)C(=O)N(CCCn2ccnc2)C1c1ccc(F)cc1)c1ccco1` (stereo unspecified), 1.68%.
The same measure for `CC(C)(C)NS(=O)(=O)c1ccc(NC(=O)C2CC(=O)N(CCc3ccc(F)cc3)C2)cc1` (stereo unspecified): 6.94%.
Under `COc1ccc(CCN2CC(C(=O)NCC3(O)CCCCC3)CCC2=O)cc1` (stereo unspecified) stands -4.96%; under `Cc1cc(OC2CCCCC2)nc(NCc2ccccc2)n1`, 29.8%; under `Cc1cc(N2CCOCC2)nc(NCc2ccccc2)n1`, 15.7%.
For `Cc1cc(N2CCN(c3ccccc3)CC2)nc(NCc2ccccc2)n1`, the inhibition is 36.7%.
`Cc1cc(Nc2ccccc2)nc(NCc2ccccc2)n1`: the inhibition is 69.7%.
The same measure for `Cc1ccc(SCCC(=O)OCC(=O)Nc2ccc(C(N)=O)cc2)cc1`: -4.28%; for `COc1cc(S(=O)(=O)Nc2ccncc2)ccc1F`: -1.45%.
Under `COc1cccc(Nc2nc3cc(OC)ccc3cc2C#N)c1` stands 2.07%.
In the case of `O=C(Nc1nn[nH]n1)c1cc(-c2ccc(Cl)c(Cl)c2Cl)nc2ccccc12`, the inhibition was 28.1%.
As for `Cc1cc2[nH]c(=O)c(=O)[nH]c2cc1S(=O)(=O)N(C)C1CCCCC1`, the inhibition was found to be 13.6%.
Under `O=C(O)CN1C(=O)CSC1=S` stands -1.21%; under `CC(C)OC(=O)CCCN1C(=O)c2ccc(N)cc2C1=O`, -10.2%.
As for `COC(=O)C1=C(C)NC(C)=C(C(=O)OC)C1C(=O)OC1CCCCC1=O` (stereo unspecified), the inhibition is -9.56%.
For `CCOC(=O)C1CCN(CC(=O)Nc2c(C(=O)OC)[nH]c3cccc(C)c23)CC1`, the inhibition stood at 2.06%.
Under `CC(=O)NCC(=O)OCC(=O)N1c2ccccc2Sc2ccccc21` stands 15.6%; under `CCOC(=O)N1c2ccccc2Sc2ccccc21`, 11.9%.
Under `COc1cccc(CN(C)C(=O)Cc2c[nH]c3ccccc23)c1OC` stands 5.31%; under `CCOC(=O)C1=C(COC(=O)c2ccc(C)s2)NC(=O)NC1C` (stereo unspecified), 11.3%; under `CCS(=O)(=O)N1N=C(c2cccc(NS(C)(=O)=O)c2)CC1c1ccccc1` (stereo unspecified), 36.4%.
The same measure for `Cc1nn(-c2nc3ccccc3[nH]2)c(=O)c2ccccc12`: 34%; for `Cc1nn(-c2nc3ccccc3s2)c(N)c1-c1ccc(Cl)cc1`: -4.69%; for `CCC(=O)c1ccc(OCC(=O)OCC(=O)c2cc(C)n(CC3CCCO3)c2C)cc1` (stereo unspecified): 70.2%.
On to `Cc1cc(C(=O)COC(=O)COc2ccc(C#N)cc2)c(C)n1C1CC1`, for which the inhibition amounted to 47%.
In the case of `CC(C)c1ccc(NC(=O)C2CCCN2S(=O)(=O)c2ccccc2F)cc1` (stereo unspecified), the inhibition is -6.6%.
The same measure for `CC1=Nc2ccccc2/C1=C/c1c(O)[nH]c(=O)[nH]c1=O`: 1.63%; for `O=c1[nH]c(O)c(C=Nc2ccc(F)c(Cl)c2)c(=O)[nH]1`: 4.76%.
For `O=C(Nc1cccc(Cl)c1)c1nc[nH]c1C(=O)NCc1ccccc1`, the inhibition stood at 78.3%.
Turning to `CCCNC(=O)N1CCC(Cc2ccccc2)CC1`, the inhibition turned out to be 67.7%.
Take `Cc1cc(C(=O)N2CCC(Cc3ccccc3)CC2)c(C)o1`: the inhibition amounted to 15.3%.
Under `O=C(c1cccs1)N1CCC(Cc2ccccc2)CC1` stands 11.9%.
Regarding `CCOCC(=O)N1CCC(Cc2ccccc2)CC1`, the inhibition was 47.1%.
With `O=C(O)CCCC(=O)N1CCN(c2ncccn2)CC1`, the inhibition is -16.3%.
Under `COc1ccc(-n2cc(C(=O)c3cc4ccccc4oc3=O)c(C(C)=O)n2)cc1` stands 19.3%; under `COc1ccc(CCNC(=O)c2cccc(S(=O)(=O)N3CCOCC3)c2)cc1OC`, 16%; under `O=C(COC(=O)c1ccc[nH]c1=O)c1ccc(Cl)s1`, 21.8%.
For the compound `O=C(Cc1ccc(Br)cc1)OCC(=O)c1ccc[nH]1`, the inhibition is 79.4%.
In the case of `O=C(COC(=O)c1nc(Cl)ccc1Cl)c1ccc[nH]1`, the inhibition was 4.28%.
The same measure for `O=C(Cc1ccc(Cl)c(Cl)c1)OCC(=O)c1ccc[nH]1`: 70.6%; for `CC(=O)N1c2ccc(S(=O)(=O)NCC3CCC(C(=O)NCc4ccccc4)CC3)cc2CC1C` (stereo unspecified): 14.7%; for `COc1ccc(CC2C(=O)N(C)C(=O)N(C)C2=O)c(OC)c1`: -3.03%.
Under `O=C/C(=C\Nc1ccc(Cl)cn1)c1nc2cc(Cl)ccc2o1` stands 58.2%; under `CC(Oc1ccc2cc(-c3ccccc3)c(=O)oc2c1)C(=O)NCC1CCC(C(=O)O)CC1` (stereo unspecified), 4.91%.
For the compound `COc1ccc(-c2cc3ccc(OCC(N)=O)cc3oc2=O)cc1OC`, the inhibition is 17.8%.
With `COc1ccc(-c2cc(=O)oc3cc(OCC(=O)N(C)C)ccc23)cc1`, the inhibition was -18.8%.
`COC(=O)C(C)Oc1ccc2c(-c3cccc([N+](=O)[O-])c3)cc(=O)oc2c1` (stereo unspecified): the inhibition came to 67.4%.
Turning to `COc1ccc(-c2cc3ccc(OC(C)C(=O)O)cc3oc2=O)cc1` (stereo unspecified), the inhibition was -4.62%.
The same measure for `CC(=O)COc1ccc2c(-c3cccc([N+](=O)[O-])c3)cc(=O)oc2c1`: -17.4%; for `COc1ccc(-c2cc(=O)oc3cc(OCC(C)=O)ccc23)cc1`: 36.8%.
For `COc1ccc(-c2cc3ccc(OCC(C)=O)cc3oc2=O)cc1`, the inhibition turned out to be 15.4%.
Take `NS(=O)(=O)c1ccc(CCNC(=O)c2cccc(S(=O)(=O)N3CCCC3)c2)cc1`: the inhibition was 17.3%.
The same measure for `S=c1[nH]nc(C2CCCCC2)n1/N=C/c1cccc(Br)c1`: -5.05%.
Under `O=C(c1ccco1)N1CCN(S(=O)(=O)c2ccc(Cl)cc2)CC1` stands -7.62%; under `COCCCNC(=O)Nc1ccc(F)cc1F`, -3.58%.
Under `NC(=O)COc1cc2oc(=O)c3c(c2cc1Cl)CCCC3` stands -1.26%; under `CCN(CC)C(=O)c1sc(N)c(C(=O)OC(C)C)c1C`, 29.4%.
For the compound `O=C(O)C1CC=CCC1C(=O)c1ccccc1` (stereo unspecified), the inhibition was -2.95%.

For the origin of these results see PubChem BioAssay AID488890 (Southern Research Specialized Biocontainment Screening …, 2010).
